PubChem BioAssay (NCATS)
Records with an inconclusive call do not appear. The source made the active and inactive calls. The call rests on the fitted dose curve; in most records, active means well fitted curve in either direction with a large enough effect (not every such curve was filed as active); inconclusive means small, poorly fitted or top-dose-only effect, or another doubt; inactive means flat fitted curve, though single readings scatter.

experiment: NFAT Signaling Pathway (AID 444); details: Jurkat NFAT-bla M1, carbachol, beta-lactamase ratio, 5 h; at 17.2 µM (top of the series) unless noted;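 further: carbachol stimulus at about its EC50 of 1 µM final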
Procedure, shortened: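 Jurkat cells carrying an NFAT-driven β-lactamase reporter and co-transfected muscarinic M1 receptor were treated with compound plus carbachol (1 uM final, an EC50 level) for 5 h at 37 °C. CCF4 loading followed for 1 h at RT; 460/530 nm ratio gave %activity.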
On the % scale 0 is the no-effect control and ±100 the full control effect.

Activity change, negative = inhibition, inactive:
CCOC(=O)c1c(C)n(C)c2ccc(OC)c(NC(=O)CN3CCSCC3)c12 -0.789%
CCCCCC(=O)N1CC2(C)CN(C(=O)CCCCC)CC(C)(C1)C2=O -13.6%
Cc1occc1C(=O)OCC(=O)Nc1ccc(F)cc1 1.22%
CCN(CC)CCCN1C(=O)C(=O)/C(=C(/O)c2ccc(C)cc2)C1c1ccccn1 (stereo not given) 10.1%
Cn1c(=O)c2c(nc(N3CCC(C(N)=O)CC3)n2CCSc2nc3ccccc3s2)n(C)c1=O -5.54%
Cc1cccc(-c2nc(C#N)c(NC3CCCCC3)o2)c1 -26.6%
COCCOC(=O)C1=C(C)OC(N)=C(C#N)C1c1ccco1 (stereo not given) -14.6%
CCCCC(CCC(=O)Nc1ccc(C(=O)OCC)cc1)C(=O)O (stereo not given) 8.16%
COc1ccc(/C(O)=C2/C(=O)C(=O)N(c3nc(C)c(C)s3)C2c2ccco2)cc1 (stereo not given) 21.3%
CCOC(=O)C1CCCN(c2nc3ccccc3nc2C(C#N)C(=O)OC(C)COC)C1 (stereo not given) -5.6%
COC(=O)C1=C(C)OC(N)=C(C#N)C1c1ccc(OC)c(OC)c1OC (stereo not given) -15.6%
CCOc1ccc(-n2c(SCc3ccc(C#N)cc3)nnc2-c2cccnc2)cc1 6.12%
Cc1ccc(C)c(OCc2nnc(NC(=O)c3ccco3)s2)c1 9.32%
O=C(c1cccc(Cl)c1)N1CCN(C(=O)c2ccccc2F)CC1 0.199%
COc1ccccc1C1CC(c2ccc(Cl)cc2)Nc2nc(N)nn21 (stereo not given) 22.1%
CC(=O)Nc1cnc2ccccc2n1 -13.5%
Cc1cccc(C)c1OCC(O)CNS(=O)(=O)c1ccccc1C(=O)N1CCOCC1 (stereo not given) 9%
Cc1cccc(-c2nnc3n2N=C(c2ccc(Br)cc2)CS3)c1 -1.71%
CC1(C(=O)CSc2nc3ccccc3s2)CCC(=O)O1 (stereo not given) 1.72%
Cc1nnc2n(Cc3ccccc3)c(=O)c3c4c(sc3n12)CN(Cc1ccccc1)CC4 -8.71%
CCOC(=O)CSC1=C(C#N)C(c2ccc3c(c2)OCO3)CC(=O)N1 (stereo not given) 4.11%
Cc1ccc(C(=O)C2=C(O)C(=O)N(c3ncccn3)C2c2ccc(Cl)cc2)o1 (stereo not given) 23%
COc1ccccc1N(O)C1CC(=O)N(c2ccc(F)cc2)C1=O (stereo not given) -3.85%
Cc1nnc(N2CCCCC2)c2ccccc12 13.3%
Cn1c(=O)c2c3c(sc2n2c(SCC(=O)c4ccccc4)nnc12)COC(C)(C)C3 -28.1%
CCN(CC)CCN1C(=O)C(O)=C(C(=O)c2ccco2)C1c1ccccn1 (stereo not given) -0.0336%
CCCOc1ccc(/C(O)=C2/C(=O)C(=O)N(CCN(C)C)C2c2ccncc2)cc1 (stereo not given) 4.76%
CC1(C)CC(NC(=O)C23CCC(C)(/C(=N/O)C2)C3(C)C)CC(C)(C)N1 (stereo not given) 10.5%
Cc1ccc(N2C(=O)CC(Cn3nc(C)cc3C)C2=O)cc1 (stereo not given) 6.84%
Cn1c(-n2c(-c3ccco3)nc3ccccc3c2=O)nc2ccccc21 -6.94%
CCc1cccc(CC)c1N(COC)C(=O)Cn1nnc2ccccc21 10%
c1ccc(OCc2nn3c(-c4ccco4)nnc3s2)cc1 1.21%
COc1cccc(OC)c1C(=O)Nc1nc2ccc(S(C)(=O)=O)cc2s1 21%
Nc1ccc2cn[nH]c2c1 2.08%
CCc1nc(N2CCN(C(=O)c3ccccc3)CC2)c(C#N)c2c1COC(C)(C)C2 21.3%
COc1ccccc1Cn1c2nc3ccccc3nc2c2c(=O)n(CC(C)C)cnc21 4.7%
O=C1C2ON(c3ccccc3)C(c3cccnc3)C2C(=O)N1Cc1ccccc1 (stereo not given) -1.42%
Cn1c(=O)c2c(nc(NCc3ccc4c(c3)OCO4)n2Cc2ccccc2Cl)n(C)c1=O -8.43%
COC(=O)COn1c(SCC(=O)OC)nc2ccccc2c1=O 3.27%
COc1ccc(-c2cn3ccsc3n2)cc1 4.22%

experiment: Stat Signaling Pathway (AID 446); details: ME-180 SIE beta-lactamase reporter, IL-6 stimulated, 5 h; at 17.2 µM (top of the series) unless noted;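 further: ME-180 cervical cancer cells given 40 pM IL-6 alongside compound; SIE-controlled beta-lactamase reporter measured as 460/530 nm FRET emission ratio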
Procedure, shortened: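 Reporter line: ME-180 cervical carcinoma, SIE-beta-lactamase. Treatment: compound with 40 pM IL-6, 5 hrs, 37 C, in low-serum OPTI-MEM with 10 mM HEPES pH 7.3. Detection: 460/530 nm fluorescence.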

activity, negative = inhibition, inactive:
CCOC(=O)c1c(C)n(C)c2ccc(OC)c(NC(=O)CN3CCSCC3)c12 -8.37%
CCCCCC(=O)N1CC2(C)CN(C(=O)CCCCC)CC(C)(C1)C2=O 5.3%
Cc1occc1C(=O)OCC(=O)Nc1ccc(F)cc1 -3.3%
CCN(CC)CCCN1C(=O)C(=O)/C(=C(/O)c2ccc(C)cc2)C1c1ccccn1 (stereo not given) 4.05%
Cn1c(=O)c2c(nc(N3CCC(C(N)=O)CC3)n2CCSc2nc3ccccc3s2)n(C)c1=O 1.48%
Cc1cccc(-c2nc(C#N)c(NC3CCCCC3)o2)c1 -7.27%
COCCOC(=O)C1=C(C)OC(N)=C(C#N)C1c1ccco1 (stereo not given) -4.05%
CCCCC(CCC(=O)Nc1ccc(C(=O)OCC)cc1)C(=O)O (stereo not given) 3.27%
COc1ccc(/C(O)=C2/C(=O)C(=O)N(c3nc(C)c(C)s3)C2c2ccco2)cc1 (stereo not given) -14.6%
CCOC(=O)C1CCCN(c2nc3ccccc3nc2C(C#N)C(=O)OC(C)COC)C1 (stereo not given) -14.5%
COC(=O)C1=C(C)OC(N)=C(C#N)C1c1ccc(OC)c(OC)c1OC (stereo not given) 8.15%
CCOc1ccc(-n2c(SCc3ccc(C#N)cc3)nnc2-c2cccnc2)cc1 -13.6%
Cc1ccc(C)c(OCc2nnc(NC(=O)c3ccco3)s2)c1 -9.58%
O=C(c1cccc(Cl)c1)N1CCN(C(=O)c2ccccc2F)CC1 -11.1%
COc1ccccc1C1CC(c2ccc(Cl)cc2)Nc2nc(N)nn21 (stereo not given) -2.9%
CC(=O)Nc1cnc2ccccc2n1 7.01%
Cc1cccc(C)c1OCC(O)CNS(=O)(=O)c1ccccc1C(=O)N1CCOCC1 (stereo not given) 3.91%
Cc1cccc(-c2nnc3n2N=C(c2ccc(Br)cc2)CS3)c1 7.64%
CC1(C(=O)CSc2nc3ccccc3s2)CCC(=O)O1 (stereo not given) 4.74%
Cc1nnc2n(Cc3ccccc3)c(=O)c3c4c(sc3n12)CN(Cc1ccccc1)CC4 5.01%
CCOC(=O)CSC1=C(C#N)C(c2ccc3c(c2)OCO3)CC(=O)N1 (stereo not given) 3.81%
Cc1ccc(C(=O)C2=C(O)C(=O)N(c3ncccn3)C2c2ccc(Cl)cc2)o1 (stereo not given) -10.8%
COc1ccccc1N(O)C1CC(=O)N(c2ccc(F)cc2)C1=O (stereo not given) 1.38%
Cc1nnc(N2CCCCC2)c2ccccc12 -8.53%
Cn1c(=O)c2c3c(sc2n2c(SCC(=O)c4ccccc4)nnc12)COC(C)(C)C3 4.51%
CCN(CC)CCN1C(=O)C(O)=C(C(=O)c2ccco2)C1c1ccccn1 (stereo not given) 3.83%
CCCOc1ccc(/C(O)=C2/C(=O)C(=O)N(CCN(C)C)C2c2ccncc2)cc1 (stereo not given) 5.47%
CC1(C)CC(NC(=O)C23CCC(C)(/C(=N/O)C2)C3(C)C)CC(C)(C)N1 (stereo not given) 0.446%
Cc1ccc(N2C(=O)CC(Cn3nc(C)cc3C)C2=O)cc1 (stereo not given) 13.4%
Cn1c(-n2c(-c3ccco3)nc3ccccc3c2=O)nc2ccccc21 9.91%
CCc1cccc(CC)c1N(COC)C(=O)Cn1nnc2ccccc21 -3.83%
c1ccc(OCc2nn3c(-c4ccco4)nnc3s2)cc1 -4.83%
COc1cccc(OC)c1C(=O)Nc1nc2ccc(S(C)(=O)=O)cc2s1 -10.6%
Nc1ccc2cn[nH]c2c1 6.7%
CCc1nc(N2CCN(C(=O)c3ccccc3)CC2)c(C#N)c2c1COC(C)(C)C2 -14%
COc1ccccc1Cn1c2nc3ccccc3nc2c2c(=O)n(CC(C)C)cnc21 -12.8%
O=C1C2ON(c3ccccc3)C(c3cccnc3)C2C(=O)N1Cc1ccccc1 (stereo not given) -8.95%
Cn1c(=O)c2c(nc(NCc3ccc4c(c3)OCO4)n2Cc2ccccc2Cl)n(C)c1=O -2.58%
COC(=O)COn1c(SCC(=O)OC)nc2ccccc2c1=O -1.3%
COc1ccc(-c2cn3ccsc3n2)cc1 -5.92%
